In article PMC7862700, “An all-to-all approach to the identification of sequence-specific readers for epigenetic DNA modifications on cytosine”:

Tests used:
Assay in all cases: DAPPL (digital affinity profiling via proximity ligation, sequencing); 10 mM Tris-HCl pH 7.5, 50 mM NaCl, 1 mM DTT, 4% glycerol, room temperature, 30 min; GST-TFs on glutathione beads, 16-mer random dsDNA library, 0.1% formaldehyde crosslink after washing; high values mean tight binding
FLI1 = target: T1, FLI1 (Homo sapiens, UniProt Q01543 1-452); conditions: protein: recombinant; tags: N-terminal GST; dsDNA, one strand shown
T1 sequence: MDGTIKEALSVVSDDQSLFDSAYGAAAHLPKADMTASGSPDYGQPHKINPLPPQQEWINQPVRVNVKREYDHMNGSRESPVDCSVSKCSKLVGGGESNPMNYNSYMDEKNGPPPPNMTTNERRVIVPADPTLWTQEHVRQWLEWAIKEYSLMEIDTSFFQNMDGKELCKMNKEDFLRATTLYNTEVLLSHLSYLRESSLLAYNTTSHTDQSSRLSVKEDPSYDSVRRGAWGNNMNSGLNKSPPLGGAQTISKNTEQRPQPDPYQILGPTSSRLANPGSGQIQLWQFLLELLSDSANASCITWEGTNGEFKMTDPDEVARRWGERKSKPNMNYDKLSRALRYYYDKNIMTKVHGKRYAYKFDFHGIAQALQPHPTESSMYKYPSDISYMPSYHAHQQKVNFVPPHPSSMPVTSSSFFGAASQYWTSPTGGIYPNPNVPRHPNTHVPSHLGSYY
In short: (§1)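 Each value of binding signal is a hexamer's read frequency for a factor divided by the same hexamer's frequency in the tag-only sample. Barcoded, bead-captured GST fusions of human transcription factors made in yeast were pooled with that sample and incubated with 200 nmole of a random double-stranded 16-mer DNA library in Tris/NaCl/DTT/glycerol buffer at room temperature for 30 min. Washing, 0.1% formaldehyde crosslinking, proximity ligation, PCR and Illumina NextSeq500 sequencing followed.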

ELK1 = target: T2, ELK1 (Homo sapiens, UniProt P19419 1-428); conditions: protein: recombinant; tags: N-terminal GST; dsDNA, one strand shown
T2 sequence: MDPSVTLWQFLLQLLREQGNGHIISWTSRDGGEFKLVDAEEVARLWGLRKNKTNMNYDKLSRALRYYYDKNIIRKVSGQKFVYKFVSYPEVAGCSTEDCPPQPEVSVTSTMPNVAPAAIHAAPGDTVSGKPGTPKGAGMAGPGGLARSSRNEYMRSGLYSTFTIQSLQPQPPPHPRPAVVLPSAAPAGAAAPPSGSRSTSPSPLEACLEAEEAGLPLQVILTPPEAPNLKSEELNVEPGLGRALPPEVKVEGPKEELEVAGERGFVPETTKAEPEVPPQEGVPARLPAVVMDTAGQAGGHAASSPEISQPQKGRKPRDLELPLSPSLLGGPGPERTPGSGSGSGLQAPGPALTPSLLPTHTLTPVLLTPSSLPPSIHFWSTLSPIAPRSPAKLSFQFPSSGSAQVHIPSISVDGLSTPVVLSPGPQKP
In short: as §1

GABPA = target: T3, GABPA (Homo sapiens, UniProt Q06546 1-454); conditions: protein: recombinant; tags: N-terminal GST; dsDNA, one strand shown
T3 sequence: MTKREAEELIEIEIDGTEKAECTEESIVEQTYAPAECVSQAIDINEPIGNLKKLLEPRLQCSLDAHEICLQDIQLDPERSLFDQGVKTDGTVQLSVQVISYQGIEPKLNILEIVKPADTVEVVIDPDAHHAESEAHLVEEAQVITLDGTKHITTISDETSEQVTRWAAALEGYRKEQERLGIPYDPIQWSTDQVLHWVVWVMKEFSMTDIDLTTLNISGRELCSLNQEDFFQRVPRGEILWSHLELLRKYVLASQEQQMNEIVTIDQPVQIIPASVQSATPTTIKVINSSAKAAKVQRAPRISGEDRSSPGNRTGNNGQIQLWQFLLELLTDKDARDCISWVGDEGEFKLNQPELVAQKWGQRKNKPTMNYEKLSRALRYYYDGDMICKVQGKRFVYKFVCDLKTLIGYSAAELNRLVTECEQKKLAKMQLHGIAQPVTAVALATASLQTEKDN
In short: as §1

ERG = target: T4, ERG (Homo sapiens, UniProt P11308 1-479); conditions: protein: recombinant; tags: N-terminal GST; dsDNA, one strand shown
T4 sequence: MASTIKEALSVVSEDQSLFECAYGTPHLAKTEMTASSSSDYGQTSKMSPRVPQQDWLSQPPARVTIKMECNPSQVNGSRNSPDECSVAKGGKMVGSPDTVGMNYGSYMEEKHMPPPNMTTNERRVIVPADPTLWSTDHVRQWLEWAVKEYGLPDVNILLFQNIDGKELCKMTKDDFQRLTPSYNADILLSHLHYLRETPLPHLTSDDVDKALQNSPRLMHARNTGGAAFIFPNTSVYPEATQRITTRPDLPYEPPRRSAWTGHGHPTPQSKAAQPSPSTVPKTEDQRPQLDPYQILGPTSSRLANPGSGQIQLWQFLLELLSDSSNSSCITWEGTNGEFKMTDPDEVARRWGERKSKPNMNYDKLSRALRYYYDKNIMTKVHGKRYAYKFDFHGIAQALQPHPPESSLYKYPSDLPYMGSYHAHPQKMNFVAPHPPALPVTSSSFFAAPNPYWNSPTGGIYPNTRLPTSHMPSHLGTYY
In short: as §1

ELF1 = ELF1 (Homo sapiens, UniProt P32519 1-619); conditions: protein: recombinant; tags: N-terminal GST; dsDNA, one strand shown
In short: as §1

EHF = target: T5, EHF (Homo sapiens, UniProt Q9NZC4 1-300); conditions: protein: recombinant; tags: N-terminal GST; dsDNA, one strand shown
T5 sequence: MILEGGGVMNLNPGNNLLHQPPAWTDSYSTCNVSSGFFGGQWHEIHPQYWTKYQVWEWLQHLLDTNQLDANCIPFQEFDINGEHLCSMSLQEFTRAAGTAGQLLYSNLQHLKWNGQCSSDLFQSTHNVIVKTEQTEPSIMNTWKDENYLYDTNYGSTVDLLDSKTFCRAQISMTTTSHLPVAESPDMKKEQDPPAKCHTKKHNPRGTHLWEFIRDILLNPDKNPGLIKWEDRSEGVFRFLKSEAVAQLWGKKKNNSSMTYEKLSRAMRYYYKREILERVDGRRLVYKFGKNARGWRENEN
In short: as §1

SPI1 = SPI1 (Homo sapiens, UniProt P17947 1-270); conditions: protein: recombinant; tags: N-terminal GST; dsDNA, one strand shown
In short: as §1

SPIB = SPIB (Homo sapiens, UniProt Q01892 1-262); conditions: protein: recombinant; tags: N-terminal GST; dsDNA, one strand shown
In short: as §1

ELK3 = target: T6, ELK3 (Homo sapiens, UniProt P41970 1-407); conditions: protein: recombinant; tags: N-terminal GST; dsDNA, one strand shown
T6 sequence: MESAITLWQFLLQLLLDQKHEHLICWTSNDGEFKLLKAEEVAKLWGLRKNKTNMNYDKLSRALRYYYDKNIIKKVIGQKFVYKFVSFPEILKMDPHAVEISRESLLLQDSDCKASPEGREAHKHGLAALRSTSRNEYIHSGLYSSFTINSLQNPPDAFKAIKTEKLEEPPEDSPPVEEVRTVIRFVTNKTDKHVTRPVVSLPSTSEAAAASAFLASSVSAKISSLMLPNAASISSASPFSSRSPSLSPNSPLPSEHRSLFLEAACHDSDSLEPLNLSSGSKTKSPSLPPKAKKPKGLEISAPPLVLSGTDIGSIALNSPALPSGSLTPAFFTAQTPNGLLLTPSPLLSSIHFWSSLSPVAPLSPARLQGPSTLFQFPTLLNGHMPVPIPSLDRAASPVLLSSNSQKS
In short: as §1

FEV = target: T7, FEV (Homo sapiens, UniProt Q99581 1-238); conditions: protein: recombinant; tags: N-terminal GST; dsDNA, one strand shown
T7 sequence: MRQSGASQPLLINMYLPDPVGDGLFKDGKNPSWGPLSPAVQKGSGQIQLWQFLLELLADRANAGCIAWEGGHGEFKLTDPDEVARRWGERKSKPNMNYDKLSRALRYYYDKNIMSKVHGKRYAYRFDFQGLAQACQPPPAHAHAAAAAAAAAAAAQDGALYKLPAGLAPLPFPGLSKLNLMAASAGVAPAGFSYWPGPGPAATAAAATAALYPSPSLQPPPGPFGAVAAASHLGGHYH
In short: as §1

ETV5 = ETV5 (Homo sapiens, UniProt P41161 1-510); conditions: protein: recombinant; tags: N-terminal GST; dsDNA, one strand shown
In short: as §1

HSF1 = HSF1 (Homo sapiens, UniProt Q00613 1-529); conditions: protein: recombinant; tags: N-terminal GST; chain copies: 3; dsDNA, one strand shown
In short: as §1

SPIC = target: T8, SPIC (Homo sapiens, UniProt Q8N5J4 1-248); conditions: protein: recombinant; tags: N-terminal GST; dsDNA, one strand shown
T8 sequence: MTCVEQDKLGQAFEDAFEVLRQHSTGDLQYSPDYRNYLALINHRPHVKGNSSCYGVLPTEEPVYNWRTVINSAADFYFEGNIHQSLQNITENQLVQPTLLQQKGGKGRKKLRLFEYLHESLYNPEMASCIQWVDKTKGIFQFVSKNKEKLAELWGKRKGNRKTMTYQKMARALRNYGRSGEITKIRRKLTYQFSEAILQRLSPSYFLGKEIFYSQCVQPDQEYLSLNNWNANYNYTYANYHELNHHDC
In short: as §1

ELF4 = ELF4 (Homo sapiens, UniProt Q99607 1-663); conditions: protein: recombinant; tags: N-terminal GST; dsDNA, one strand shown
In short: as §1

ELK4 = target: T9, ELK4 (Homo sapiens, UniProt P28324-2 1-405); conditions: protein: recombinant; tags: N-terminal GST; dsDNA, one strand shown
T9 sequence: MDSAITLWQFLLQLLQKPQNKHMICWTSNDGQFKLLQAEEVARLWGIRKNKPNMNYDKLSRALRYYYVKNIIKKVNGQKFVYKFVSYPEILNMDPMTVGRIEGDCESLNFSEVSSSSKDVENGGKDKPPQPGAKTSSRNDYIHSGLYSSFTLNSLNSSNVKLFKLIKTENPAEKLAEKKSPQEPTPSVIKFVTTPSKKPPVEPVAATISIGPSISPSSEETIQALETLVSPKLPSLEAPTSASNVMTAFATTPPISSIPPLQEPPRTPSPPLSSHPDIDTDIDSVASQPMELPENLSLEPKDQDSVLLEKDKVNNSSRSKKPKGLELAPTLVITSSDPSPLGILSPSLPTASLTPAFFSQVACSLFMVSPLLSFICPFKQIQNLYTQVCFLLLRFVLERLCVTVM
In short: as §1

ETV2 = target: T10, ETV2 (Homo sapiens, UniProt O00321 1-342); conditions: protein: recombinant; tags: N-terminal GST; dsDNA, one strand shown
T10 sequence: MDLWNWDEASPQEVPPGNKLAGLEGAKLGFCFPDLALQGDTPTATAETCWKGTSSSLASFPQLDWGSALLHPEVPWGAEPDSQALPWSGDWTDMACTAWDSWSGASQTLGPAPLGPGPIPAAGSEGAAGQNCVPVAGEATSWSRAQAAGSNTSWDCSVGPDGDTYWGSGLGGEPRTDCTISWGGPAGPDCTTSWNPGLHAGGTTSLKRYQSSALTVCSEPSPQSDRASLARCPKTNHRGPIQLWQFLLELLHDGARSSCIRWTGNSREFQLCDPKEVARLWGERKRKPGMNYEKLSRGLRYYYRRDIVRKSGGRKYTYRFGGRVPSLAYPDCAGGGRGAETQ
In short: as §1

ELF3 = target: T11, ELF3 (Homo sapiens, UniProt P78545 1-371); conditions: protein: recombinant; tags: N-terminal GST; dsDNA, one strand shown
T11 sequence: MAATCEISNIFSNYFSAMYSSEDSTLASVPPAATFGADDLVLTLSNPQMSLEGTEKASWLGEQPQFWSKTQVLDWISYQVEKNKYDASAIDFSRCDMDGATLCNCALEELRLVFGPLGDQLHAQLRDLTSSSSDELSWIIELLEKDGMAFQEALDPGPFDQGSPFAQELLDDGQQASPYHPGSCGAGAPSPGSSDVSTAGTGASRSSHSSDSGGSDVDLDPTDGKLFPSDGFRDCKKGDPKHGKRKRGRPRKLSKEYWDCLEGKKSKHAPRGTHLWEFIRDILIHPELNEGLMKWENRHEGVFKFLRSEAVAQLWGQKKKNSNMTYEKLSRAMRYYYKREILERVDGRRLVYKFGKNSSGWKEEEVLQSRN
In short: as §1

CRX = CRX (Homo sapiens, UniProt O43186 1-299); conditions: protein: recombinant; tags: N-terminal GST; dsDNA, one strand shown
In short: as §1

ETV1 = ETV1 (Homo sapiens, UniProt P50549 1-477); conditions: protein: recombinant; tags: N-terminal GST; dsDNA, one strand shown
In short: as §1

Sequence of ELF1 (P32519 whole entry): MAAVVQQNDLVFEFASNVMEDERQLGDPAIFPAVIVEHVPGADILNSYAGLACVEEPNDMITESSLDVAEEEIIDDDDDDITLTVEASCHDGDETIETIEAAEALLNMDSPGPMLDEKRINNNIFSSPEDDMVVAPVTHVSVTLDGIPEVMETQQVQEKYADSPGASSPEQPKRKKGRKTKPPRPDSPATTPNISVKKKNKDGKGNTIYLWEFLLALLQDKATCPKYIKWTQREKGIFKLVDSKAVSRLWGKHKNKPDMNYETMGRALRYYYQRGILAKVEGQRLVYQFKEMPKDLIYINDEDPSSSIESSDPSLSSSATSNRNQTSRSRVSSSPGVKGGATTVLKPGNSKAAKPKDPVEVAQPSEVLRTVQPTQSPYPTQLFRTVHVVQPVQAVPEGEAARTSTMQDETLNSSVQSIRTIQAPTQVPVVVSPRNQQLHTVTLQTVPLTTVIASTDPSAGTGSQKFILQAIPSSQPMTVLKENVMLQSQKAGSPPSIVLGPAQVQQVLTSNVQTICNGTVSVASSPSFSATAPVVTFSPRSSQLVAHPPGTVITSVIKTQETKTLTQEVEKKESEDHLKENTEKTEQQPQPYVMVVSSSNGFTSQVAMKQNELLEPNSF
Sequence of ELF4 (Q99607 whole entry): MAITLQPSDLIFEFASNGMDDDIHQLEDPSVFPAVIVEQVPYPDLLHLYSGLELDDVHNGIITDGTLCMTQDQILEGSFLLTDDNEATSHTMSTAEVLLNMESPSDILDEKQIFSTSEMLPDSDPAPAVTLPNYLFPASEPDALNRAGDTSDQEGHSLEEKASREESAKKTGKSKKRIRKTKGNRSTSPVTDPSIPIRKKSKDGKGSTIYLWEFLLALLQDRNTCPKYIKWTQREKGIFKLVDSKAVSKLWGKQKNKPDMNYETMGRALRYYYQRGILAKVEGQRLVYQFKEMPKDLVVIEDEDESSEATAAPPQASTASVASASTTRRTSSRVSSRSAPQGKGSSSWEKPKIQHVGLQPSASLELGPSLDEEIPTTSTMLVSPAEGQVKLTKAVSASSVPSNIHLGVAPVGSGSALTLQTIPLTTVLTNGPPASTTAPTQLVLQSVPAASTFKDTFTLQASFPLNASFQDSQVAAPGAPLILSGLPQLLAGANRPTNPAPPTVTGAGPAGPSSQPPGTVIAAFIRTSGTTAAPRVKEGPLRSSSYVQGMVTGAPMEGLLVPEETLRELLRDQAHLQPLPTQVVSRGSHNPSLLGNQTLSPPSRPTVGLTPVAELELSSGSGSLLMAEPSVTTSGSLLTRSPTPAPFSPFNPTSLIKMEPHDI
Sequence of CRX (O43186 whole entry): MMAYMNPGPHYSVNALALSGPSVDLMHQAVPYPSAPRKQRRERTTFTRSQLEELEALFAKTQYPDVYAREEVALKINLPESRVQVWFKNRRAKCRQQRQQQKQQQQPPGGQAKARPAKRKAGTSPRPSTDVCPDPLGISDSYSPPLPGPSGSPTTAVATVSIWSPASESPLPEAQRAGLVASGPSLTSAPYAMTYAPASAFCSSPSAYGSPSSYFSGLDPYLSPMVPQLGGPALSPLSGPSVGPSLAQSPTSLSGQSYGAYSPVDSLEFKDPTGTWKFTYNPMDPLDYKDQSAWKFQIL
Sequence of HSF1 (Q00613 whole entry): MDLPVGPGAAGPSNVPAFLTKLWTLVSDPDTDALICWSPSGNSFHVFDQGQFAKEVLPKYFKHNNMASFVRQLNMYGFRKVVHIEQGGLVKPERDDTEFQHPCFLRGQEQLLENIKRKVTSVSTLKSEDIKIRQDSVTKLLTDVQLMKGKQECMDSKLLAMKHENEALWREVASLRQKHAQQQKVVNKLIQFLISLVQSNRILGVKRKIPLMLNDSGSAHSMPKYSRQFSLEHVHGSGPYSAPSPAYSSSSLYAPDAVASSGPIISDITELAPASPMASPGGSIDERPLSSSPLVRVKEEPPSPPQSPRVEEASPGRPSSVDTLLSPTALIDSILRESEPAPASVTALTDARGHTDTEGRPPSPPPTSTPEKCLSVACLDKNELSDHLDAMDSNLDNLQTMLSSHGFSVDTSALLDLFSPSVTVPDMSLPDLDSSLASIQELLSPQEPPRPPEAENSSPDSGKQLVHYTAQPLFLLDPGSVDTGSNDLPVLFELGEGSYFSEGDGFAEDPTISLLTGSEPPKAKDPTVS
Sequence of ETV5 (P41161 whole entry): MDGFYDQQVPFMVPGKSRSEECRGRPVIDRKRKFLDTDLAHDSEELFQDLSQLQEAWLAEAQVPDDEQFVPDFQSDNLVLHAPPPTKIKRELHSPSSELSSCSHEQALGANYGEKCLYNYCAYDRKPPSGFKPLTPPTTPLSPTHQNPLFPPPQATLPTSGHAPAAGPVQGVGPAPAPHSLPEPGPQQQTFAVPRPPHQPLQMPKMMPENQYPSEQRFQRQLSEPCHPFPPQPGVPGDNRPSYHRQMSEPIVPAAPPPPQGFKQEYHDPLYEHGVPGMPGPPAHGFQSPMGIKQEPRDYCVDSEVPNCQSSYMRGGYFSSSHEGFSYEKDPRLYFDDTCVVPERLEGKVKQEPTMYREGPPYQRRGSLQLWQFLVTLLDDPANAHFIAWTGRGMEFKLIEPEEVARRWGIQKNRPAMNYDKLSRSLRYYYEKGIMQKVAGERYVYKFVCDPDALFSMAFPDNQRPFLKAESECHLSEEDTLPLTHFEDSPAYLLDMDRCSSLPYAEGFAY
Sequence of SPIB (Q01892 whole entry): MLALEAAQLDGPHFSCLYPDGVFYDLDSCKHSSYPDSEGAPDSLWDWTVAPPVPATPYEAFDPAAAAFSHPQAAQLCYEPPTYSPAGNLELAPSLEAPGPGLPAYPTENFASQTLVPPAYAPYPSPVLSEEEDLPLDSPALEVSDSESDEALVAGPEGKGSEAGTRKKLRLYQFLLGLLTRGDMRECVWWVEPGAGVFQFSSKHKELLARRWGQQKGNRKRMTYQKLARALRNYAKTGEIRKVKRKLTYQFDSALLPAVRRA
Sequence of ETV1 (P50549 whole entry): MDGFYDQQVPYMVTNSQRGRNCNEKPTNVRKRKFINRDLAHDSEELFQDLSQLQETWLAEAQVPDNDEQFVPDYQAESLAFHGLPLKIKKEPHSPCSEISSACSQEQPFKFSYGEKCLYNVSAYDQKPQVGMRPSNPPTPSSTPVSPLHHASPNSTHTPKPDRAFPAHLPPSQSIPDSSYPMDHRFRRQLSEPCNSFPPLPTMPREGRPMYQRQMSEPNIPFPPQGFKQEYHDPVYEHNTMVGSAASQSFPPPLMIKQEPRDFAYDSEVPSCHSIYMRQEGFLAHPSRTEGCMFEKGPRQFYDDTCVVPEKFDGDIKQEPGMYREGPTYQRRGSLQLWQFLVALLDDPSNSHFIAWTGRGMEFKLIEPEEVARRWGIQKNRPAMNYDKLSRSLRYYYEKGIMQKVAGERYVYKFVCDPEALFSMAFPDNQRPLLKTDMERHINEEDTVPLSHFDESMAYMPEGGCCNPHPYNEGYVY

## CGCTTT
FLI1
  binding signal: 1.31 fold enrichment (6-mer frequency, TF over GST control)
ELK1
  binding signal: 1.1 fold enrichment (6-mer frequency, TF over GST control)
GABPA
  binding signal: 1.32 fold enrichment (6-mer frequency, TF over GST control)
ERG
  binding signal: 1.15 fold enrichment (6-mer frequency, TF over GST control)
ELF1
  binding signal: 1.18 fold enrichment (6-mer frequency, TF over GST control)
EHF
  binding signal: 1.19 fold enrichment (6-mer frequency, TF over GST control)
SPI1
  binding signal: 1.59 fold enrichment (6-mer frequency, TF over GST control)
SPIB
  binding signal: 1.4 fold enrichment (6-mer frequency, TF over GST control)
ELK3
  binding signal: 1.31 fold enrichment (6-mer frequency, TF over GST control)
FEV
  binding signal: 1.18 fold enrichment (6-mer frequency, TF over GST control)
ETV5
  binding signal: 1.21 fold enrichment (6-mer frequency, TF over GST control)
HSF1
  binding signal: 1.11 fold enrichment (6-mer frequency, TF over GST control)
SPIC
  binding signal: 1.17 fold enrichment (6-mer frequency, TF over GST control)
ELF4
  binding signal: 1.31 fold enrichment (6-mer frequency, TF over GST control)
ELK4
  binding signal: 1.17 fold enrichment (6-mer frequency, TF over GST control)
ETV2
  binding signal: 1.09 fold enrichment (6-mer frequency, TF over GST control)
ELF3
  binding signal: 1.22 fold enrichment (6-mer frequency, TF over GST control)
CRX
  binding signal: 1.37 fold enrichment (6-mer frequency, TF over GST control)
ETV1
  binding signal: 1.4 fold enrichment (6-mer frequency, TF over GST control)
